# Source: ChEMBL document CHEMBL3433997, “St. Jude Leishmania screening dataset” (2016)
# Tests used:
# Type in all cases: functional
# [1] = target: Solute carrier family 2, facilitated glucose transporter member 1 (Homo sapiens) (UniProt P11166); assay: ST_JUDE_LEISH: Cytotoxicity at 2uM final concentration against transgenic Leishmania Mexicana promastigotes LmGLUT1 that are glucose transport deficient and complemented with the human glucose transporter GLUT1. Activity is measured by DNA content using SYBR green in vitro
# [2] = target: Hexose transporter 1 (Plasmodium falciparum) (UniProt O97467); assay: ST_JUDE_LEISH: Cytotoxicity at 2uM final concentration against transgenic Leishmania Mexicana promastigotes LmPfHT that are glucose transport deficient and complemented with the Plasmodium falciparum hexose transporter. Activity is measured by DNA content using SYBR green in vitro
# [3] = target: Glucose transporter (Leishmania mexicana) (UniProt O61059); assay: ST_JUDE_LEISH: Cytotoxicity at 2uM final concentration against transgenic Leishmania Mexicana promastigotes LmGT2 that are glucose transport deficient and complemented with the L. Mexicana glucose transporter 2. Activity is measured by DNA content using SYBR green in vitro
# Solute carrier family 2, facilitated glucose transporter member 1 (Homo sapiens), sequence (P11166 whole entry): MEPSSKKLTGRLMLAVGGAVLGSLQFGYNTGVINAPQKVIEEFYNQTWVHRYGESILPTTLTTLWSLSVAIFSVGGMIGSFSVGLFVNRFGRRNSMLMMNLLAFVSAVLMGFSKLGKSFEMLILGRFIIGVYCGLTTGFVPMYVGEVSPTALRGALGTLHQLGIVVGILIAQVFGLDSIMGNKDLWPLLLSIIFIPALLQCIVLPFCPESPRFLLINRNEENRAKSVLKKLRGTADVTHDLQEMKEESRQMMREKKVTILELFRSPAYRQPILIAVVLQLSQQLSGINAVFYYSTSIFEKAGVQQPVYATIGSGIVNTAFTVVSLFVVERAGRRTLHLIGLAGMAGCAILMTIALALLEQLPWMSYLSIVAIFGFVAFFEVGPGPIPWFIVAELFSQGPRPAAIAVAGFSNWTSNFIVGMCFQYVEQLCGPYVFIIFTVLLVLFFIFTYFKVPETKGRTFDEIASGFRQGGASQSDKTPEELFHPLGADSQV
SMILES,inhibition [1] [%],inhibition [2] [%],inhibition [3] [%]
O=C(Nc1cccc(CN2CCN(C(=O)c3cccc(Cl)c3)CC2)c1)c1ccco1,-4.34,0.58,3.82
COc1ccc(C(=O)CCC(=O)N(CCC2CCCN2C)Cc2ccc(-c3ccc(CNCCc4ccc(S(C)(=O)=O)cc4)cn3)cc2)cc1F (stereo not given),11.4,9.98,9.19
CCCCCCCCNCc1c(O)ccc2ccccc12,3.46,3.25,5.48
COCCN1CCN(Cc2cccc(-c3ccc(-c4nc5ccccc5[nH]4)cc3)c2)CC1,0.45,-3.13,-1.36
Cc1cc(N[C@@H](CC(C)C)C(=O)NCCOc2ccccc2)nc(NCCc2ccc(F)cc2)n1,2.19,2.57,-0.16
CCOc1ccc2[nH]c(C)cc(=NN=Cc3ccccc3)c2c1,3.33,2.11,2.8
CCOc1ccc2c(=NN=Cc3c4ccccc4cc4ccccc34)cc(C)[nH]c2c1,2.42,1.13,3.35
Cn1ccc(-c2cccc(Nc3ccnc4cc(-c5nccs5)ccc34)c2)n1,-0.21,0.32,-0.17
CC(=O)/N=C1\N=C(NC(C)=O)NC(C)(C)N1OCCCOc1ccc(Cl)c(Cl)c1,1.53,1.27,1.47
COC(=O)c1ccc(NC(=O)Nc2cccc(CCNCc3ccccc3)c2)cc1,-0.06,-0.8,-1.41
CN(Cc1cccc(F)c1)C1CCN(c2cc(NC(=O)c3ccc(F)cc3)ccn2)C1 (stereo not given),2.33,-0.57,1.63
CC(=O)c1cccc2cc(C(=O)NC3CCC(CCN4CCc5ccc(C#N)cc5C4)CC3)[nH]c12 (stereo not given),2.35,2,-0.27
Cc1c[nH]c(-c2cccc(C(=O)NC3CCC(CCN4CCc5ccc(C#N)cc5CC4)CC3)c2)n1 (stereo not given),2.16,1.04,1.55
CN(CCN(C)C(=O)NCc1ccccc1)C(=O)NCc1ccccc1,3.05,3.69,3.75
O=C(NCCCCN1CCC(c2ccc3c(c2OCC2CC2)CCCC3)CC1)c1ccc(NC(=O)c2ccc(Cl)cc2)cc1,7.74,6.44,8.96
CC(C(=O)OCCOCn1cnc2c(=O)[nH]c(N)nc21)N(C)C(=O)OC(C)(C)C (stereo not given),-2.44,-1.51,-3.59
Cc1ccc(C2CCN(CCCCNC(=O)c3ccc(NC(=O)c4ccc(Cl)cc4)cc3)CC2)c(OCC2CC2)c1,7.51,6.25,5.52
Nc1ncc(-c2ccc(Br)cc2)c(N)n1,1.2,-0.78,-0.3
COc1ccccc1NC(=O)Nc1cccc(-c2ccc(-c3nc4cc(C(F)(F)F)ccc4[nH]3)cc2)c1,2.16,2.07,0.72
CC(=O)c1nccc(C)c1N,2.66,1.53,2.57
O=C(NCCCCCCNCc1ccc(-c2ccccc2)cc1)Nc1ccc(Cl)c(Cl)c1,1.38,0.96,2.28
CCCC(C)Nc1nc(C)cc(N[C@@H](CC(C)C)C(=O)NCCOc2ccccc2)n1 (stereo not given in full),21.4,17,16.7
O=C(CCc1c[nH]cn1)Nc1cccc(-c2ccc(-c3nc4cc(F)ccc4[nH]3)cc2)c1,16.3,13.1,16.6
O=c1c2c([nH]c3cc(Cl)ccc13)CCCC2,4.95,3.08,3.09

SMILES,inhibition [1] [%],inhibition [2] [%],inhibition [3] [%]
FC(F)(F)c1ccc2[nH]c(-c3ccc(-c4cccc(CNCC5CCCO5)c4)s3)nc2c1 (stereo not given),0.73,2.27,2.21
COc1ccc(Cn2c(SCc3ccc(C)cc3)nc3cc(OC)c(OC)cc3c2=N)cc1Cl,-0.1,-4.17,-2.37
CCCN(CCC)CCCCC(C)Nc1c2ccc(Cl)cc2nc2ccc(OC)cc12 (stereo not given),8.02,8.65,9.34
Cc1noc(C)c1-c1cccc(CNCc2ccc(-c3ccc(-c4nc5cc(C(F)(F)F)ccc5[nH]4)s3)cc2)c1,3.88,3.12,0.04
N=C(N)NN=CC(=O)Nc1cccc(C(F)(F)F)c1,0.23,0.15,-1.62
O=C(Cn1c(CCc2cccc(F)c2F)nc(=O)c2cccnc21)N(Cc1ccc(-c2ccc(C(F)(F)F)cc2)cc1)C1CCN(C2CCOCC2)CC1,2.69,1.35,1.43
COc1cc2nc(N3CCC(CNCc4ccc(-c5ccc(C(F)(F)F)cc5)cc4)CC3)nc(N)c2cc1OC,106,107,110
COc1cccc(NC(=O)c2cc(C(=O)Nc3cccc(OC)c3)cc([N+](=O)[O-])c2)c1,2.37,3.98,1.08
CS(=O)(=O)c1ccc(Nc2ncc(-c3ccc(S(C)(=O)=O)cc3)c(OCC(F)(F)F)n2)cc1,4.36,0.18,3.17
COCn1ccc2c3c(N)nc(N)nc3ccc21,0.07,6.21,2.32
COc1cccc(Nc2nc(C)cc(NCc3ccc(-c4c(C)noc4C)cc3)n2)c1,14.8,13.4,3.73
COc1ccc(O)c(C(=O)c2cc(C(=O)NC3CCCCC3)c(=O)n(C3CCCCC3)c2)c1,5.33,4.33,3.2
N#Cc1ccc(-c2ccc(C(=O)Nc3ccc4c(c3)CCN(C3CCC3)CC4)nc2)cn1,7.75,7.17,5.21
CN(C)c1ccc(-c2csc(C(=O)NC3CCCCN(Cc4ccc(C(C)(C)C)cc4)C3)c2)cc1 (stereo not given),-1.22,-0.61,1.96
CCOc1cc(C(=O)NC2CC(C)(C)N(C)C(C)(C)C2)ccc1-c1nc2cc(Cl)c(Cl)cc2[nH]1,5.59,12.6,7.12
CCc1cc(COc2ccc(CNCCC(C)C)cc2I)c(OCc2ccccc2)c(COc2ccc(CNCCC(C)C)cc2I)c1,-0.25,-3.29,3.76
Cc1ccc(NC(=O)NC2CCN(c3ccnc4cc(Cl)ccc34)CC2)cc1,9.02,7.47,8.65
Cc1cc2c(cc1C(F)(F)F)N(C(=O)Nc1ccc(C(=O)NC3CCN(Cc4ccccc4)C3)cc1)CC2 (stereo not given),4.56,4.45,4.54
COc1ccc2c(c1)CCCC2C(C)NCC(O)c1cccc(C(F)(F)F)c1 (stereo not given),8.86,5.98,6.3
CC1CN(Cc2cccc(-c3ccc(-c4nc5ccccc5[nH]4)cc3)c2)CC(C)O1 (stereo not given),3.06,4.42,2.3
O=C(Nc1cccc([N+](=O)[O-])c1)Nc1cccc(C(F)(F)F)c1,1.48,1.8,2.9
O=C(Nc1ccc(Cl)c(Cl)c1)Nc1ccccc1N1CCNCC1,0.02,0.2,1.04
C=C[C@]1(C)C[C@@H](OC(=O)NC(=O)C2CCN(C(=O)CSc3ccccc3)CC2)[C@]2(C)[C@H](C)CC[C@]3(CCC(=O)[C@H]32)[C@@H](C)[C@@H]1O,10.2,11.6,5.56
CN1CCN(c2ccc(CNc3ccc4ncc(-c5cccc(OC(F)(F)F)c5)n4n3)cc2)CC1,-2.82,-3.7,-2.5

SMILES,inhibition [1] [%],inhibition [2] [%],inhibition [3] [%]
O=C(NC1CCN(CC2(c3ccc(Cl)cc3)CCCCC2)CC1)c1cc[nH]n1,3.86,2.9,3.61
CC(CCCCOCCc1ccccc1)NCC(O)c1cc(Cl)c(N)c(Cl)c1 (stereo not given),2.66,0.7,2.18
CC(=O)Nc1ccc(C(=O)Nc2cccc(-c3cccc(-c4nc5ccccc5[nH]4)c3)c2)cn1,2.35,-0.22,1.34
Cc1ccc(Cc2c(C)nc3nc(N)nc(N)c3c2C)cc1,69.9,73.4,54.4
Cc1cc(NCCC(=O)Nc2ccccc2)nc(NCCc2ccc(F)cc2)n1,3.19,3.34,1.6
O=C(NCC1CC1)C1CCN(C(c2ccc(Cl)cc2)c2ccc(Cl)cc2)CC1,0.44,1.5,-2.15
O=C(Nc1ccc(Cl)cc1)N[C@H]1CCN(CCCCCNC(=O)C2CC2c2ccc(Cl)c(Cl)c2)C1 (stereo not given in full),8.91,6.32,8.02
Cc1cccc2nc(-c3cccc(-c4ccc(NC(=O)c5cnccc5C(F)(F)F)cc4)c3)[nH]c12,1.18,-0.42,3.44
Cc1ccc2[nH]c3c(NCCN(C)C)ncnc3c2c1,0.53,1.24,-0.07
O=C(Nc1ccc(N2CCCCC2)c(Cl)c1)c1ccco1,0.11,0.86,-1.58
COC(=O)C(Cc1ccccc1)C(CSCc1ccc(OC)cc1)C(=O)N[C@@H](C(=O)OC(C)(C)C)c1ccc(C(C)(C)C)cc1 (stereo not given in full),4.24,4.41,5.18
O=C(/C=C/c1ccc(Cl)c(Cl)c1)NCCCCCN1CCCN(C(=O)Nc2ccc([N+](=O)[O-])cc2)CC1,1.18,1.11,4.07
COc1ccc(CNc2cc(C)nc3sc4c(c23)CCC2(C4)OCCO2)cc1,1.79,1.85,0.47
Cc1cccc2nc(-c3cccc(-c4cccc(CNC(C)C)c4)c3)[nH]c12,-0.63,0.85,0.35
COc1ccc2ncc(F)c(CCN3C[C@H](CNCc4cc(C#N)c5c(c4)OCCO5)[C@H](O)C3)c2n1,7.97,8.03,1.91
Cc1cccc2nc(-c3ccc(-c4cccc(NC(=O)NCc5cccc(F)c5)c4)s3)[nH]c12,-1.66,-0.47,-1.14
CC(C)n1ncc2c(C(=O)N3CCCc4ccccc43)cc(-c3ccccc3)nc21,4.46,2.95,3.97
COc1ccc(CCN(C)CCOc2ccc(NC(=O)c3cccc4cc5ccccc5nc34)cc2)cc1OC,2.4,1.69,1.88
O=C(Nc1cccc(-c2nn3ccccc3c2-c2ccnc(Nc3ccc(NCCCN4CCOCC4)c(F)c3)n2)c1)c1c(F)cccc1F,46.9,30.5,5.22
Cc1ccc(C(=O)Nc2ccc(F)cc2)cc1-c1nc(NC2CC(C)(C)NC(C)(C)C2)nc2c1ccc(=O)n2-c1c(F)cccc1F,4.77,3.62,2.81
CC(=O)Nc1ccc(S(=O)(=O)N(Cc2cccc(Oc3ccccc3)c2)C2CCN(C/C=C(\C)CCC=C(C)C)CC2)cc1,-0.15,0.21,-0.73
CCCNCc1ccc(-c2ccc(CN(CCOC)C(=O)CC3CCCC3=O)cc2)nc1 (stereo not given),0.55,0.07,-9.43
